Bioassay records: PubChem BioAssay, several laboratories
An excerpt weighted towards active compounds, which were near 1.3% of everything screened.
COUP-TFII inh: NR2F2 (human) inhibition, primary screen; P24468; HEK293T NGFI-A luciferase reporter, luminescence; inhibition, % at 8.6 µM; actives 0.7% (n = 370,000);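 active means inhibition above a per-plate cutoff, mean inhibition of test wells between control levels plus 3 SD, cut at about 38% in these data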;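 further: cells cotransfected with COUP-TFII expression vector driving the NGFI-A reporter; 0% = median of COUP-TF2 test wells and 100% = reporter-only cells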
SRC3 inh: human NCOA3 inhibition; Q9Y6Q9; inhibition, % at 3.6 µM; HEK293 GAL4-SRC3 luciferase reporter, luminescence; AID 588352; actives 0.17% (n = 360,000);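 active means inhibition above a per-campaign cutoff, the mean of all compounds plus 3 SD, cut at about 60% in these data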;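 further: 0% = DMSO-treated cells and 100% = gossypol-treated cells at 36 µM; higher means less SRC3-driven luciferase light from the GAL4 reporter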
LRH-1 inv ag: NR5A2 inverse agonism in reporter assay; O00482; HEK293T StAR-luciferase reporter, LRH-1 transfected, 24 h; inhibition, % at 3.6 µM; actives 0.13% (n = 360,000); AID 602396;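 active means inhibition above the mean inhibition of all tested compounds plus 3 SD, cut at about 73% in these data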;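 further: 0% = DMSO wells and 100% = reporter-only cells lacking LRH-1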
Gli-Sufu antag: blocks Gli-Sufu signaling in a luciferase reporter; Sufu-KO-LIGHT fibroblasts, Gli luciferase reporter luminescence; actives 0.74% (n = 340,000); inhibition, % at 5 µM;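 active means inhibition above about 55%, limit read from the data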;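 further: 0% = DMSO-treated cells and 100% = wells with medium but no cells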
SRC1 inh: human NCOA1 inhibition. Q15788. HEK293 GAL4-SRC1 luciferase reporter, luminescence. inhibition, % at 3.6 µM. actives 0.12% (n = 360,000). AID 588354;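 active means inhibition above the campaign mean plus 3 SD, with each screening campaign given its own cutoff, cut at about 60% in these data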;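 further: 0% = DMSO treated cells and 100% = gossypol at 36 µM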
SRC2 inh: human SRC2 (NCOA2) inhibition; Q15596; HEK293 GAL4-SRC2 luciferase reporter, luminescence; inhibition, % at 9 µM; actives 0.17% (n = 370,000); AID 651957;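 active means inhibition above the mean inhibition of all tested compounds plus 3 SD, set per campaign, cut at about 52% in these data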;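 further: 0% = DMSO treated cells and 100% = cells given Gossypol at 36 µM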
Gli-Sufu confirm: Gli-SUFU antagonism confirmation, single concentration. shares compounds with Gli-Sufu antag. Sufu-KO-LIGHT cells, Gli luciferase reporter, luminescence. inhibition, % at 5 µM. actives 40% (n = 2,500). AID 602428;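 active means mean inhibition at 5 µM reaching about 45%, limit read from the data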;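 further: plate controls were DMSO-treated cells for no effect and wells lacking cells for full effect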
Gli cytotox: cytotoxicity counter-screen for Gli-SUFU antagonists. actives 32% (n = 2,500). shares compounds with Gli-Sufu antag. Sufu-KO-LIGHT cells cytotoxicity, ATP luminescence. cytotoxicity, % at 5 µM;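 active means mean cytotoxicity at 5 µM above about 25%, limit read from the data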;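 further: cells exposed to compound overnight for roughly 16 to 18 hours; plate controls were DMSO wells with cells for no effect and medium without cells for full effect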
Wnt3a cs: inhibits Wnt3a reporter, counter-screen for Gli-SUFU antagonists; shares compounds with Gli-Sufu antag; Wnt-LIGHT cells, Wnt3a-driven luciferase reporter, luminescence; inhibition, % at 6.25 µM; actives 20% (n = 2,500); AID 651995;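 active means mean inhibition above about 25%, limit read from the data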
Active calls of the source: *; . = no result shown.

SMILES	COUP-TFII inh	SRC3 inh	LRH-1 inv ag	Gli-Sufu antag	SRC1 inh	SRC2 inh	Gli-Sufu confirm	Gli cytotox	Wnt3a cs
CCCCNC(=S)Nc1cccc2cnccc12	14	11	27	6	3	1	.	.	.
COc1ccc(-n2c(-c3ccccc3)c[n+]3c2CCC3)cc1	20	26	18	72*	22	34	80*	38*	23
Cc1nn(-c2ccccc2)c(C)c1/C=N/NC(=O)c1cc(-c2ccc(Br)s2)[nH]n1	5	9	-2	2	-5	-24	.	.	.
CCOc1cccc(-c2nnc3n2N=C(c2ccc(OC)cc2)CS3)c1	2	.	.	.	.	-16	.	.	.
CN(C)c1nc(-c2ccccn2)nnc1-c1ccccc1	-29	11	32	66*	-11	18	66*	24	72*
CCN(CC)CCOC(=O)/C=C/c1ccccc1	-8	4	-7	5	3	-37	.	.	.
COCCNC(=O)C12CC3CC(CC(Cl)(C3)C1)C2	-22	14	14	52	13	5	31	0	6
O=C(Nc1nnc(-c2ccco2)o1)c1ccc2ccccc2c1	6	12	-12	97*	0	15	8	2	-14
Nc1ncnc(N)c1NC(=O)c1ccccc1	-11	.	.	.	.	-4	.	.	.
Cc1ccc(NC(=O)Nc2nnc(-c3ccncc3)s2)cc1C	-10	-8	-8	-13	3	28	.	.	.
CCC(=O)Nc1cccc(-n2nnnc2SCC(=O)N2CCCCC2)c1	-12	-17	-38	59*	-21	9	7	15	1
Cc1cc(C)cc(NS(=O)(=O)c2ccc(-c3cnc(C4CC4)o3)cc2)c1	-49	11	29	55*	-8	16	51*	57*	-14
O=C(NCC(c1ccccc1)c1ccccc1)[C@H](Cc1c[nH]c2ccccc12)NC1(C(=O)NC2CCCCC2)CCCCCC1	2	.	.	.	.	.	.	.	.
CC(C)c1[nH]nc2c1C(c1ccc3c(c1)OCO3)NC2=O (centres undefined)	-6	.	.	.	.	-20	.	.	.
O=C(NCc1ccco1)C1CCCN(c2ncccn2)C1 (centres undefined)	0	.	.	.	.	-3	.	.	.
CC1=CC(C)C2(COC(c3ccc[n+](C)c3)OC2)C(C)C1 (centres undefined)	0	14	-6	58*	12	6	53*	17	-4
CCCn1c(N)c(C(=O)CSc2nnc(-c3ccoc3C)n2C)c(=O)n(C)c1=O	4	-2	13	76*	0	10	12	22	-25
CCN(CC)C(=O)Cn1c2ccccc2c2nc3n(c(=O)c21)CCS3	3	.	.	.	.	.	.	.	.
CC(C)C[C@@H]1COc2cc(Br)ccc2S(=O)(=O)N1Cc1cn(Cc2ccc(Br)cc2)nn1	6	.	.	.	.	0	.	.	.
CCC(C(=O)Nc1ccccc1N1CCCC1)c1cccc(C)c1 (centres undefined)	8	.	.	.	.	-8	.	.	.
Cc1c(C(=O)O)sc2nc3n(c(=O)c12)CCCCC3	-19	6	3	4	-2	1	.	.	.
CCC(C)[C@H](NC(=O)c1cn(CC)c2cc3c(cc2c1=O)OCO3)C(=O)NCCCn1ccnc1 (some centres undefined)	9	-12	-12	53	-11	-14	5	-9	18
COC(=O)C1C(=O)C=C(Nc2ccc(F)cc2)CC1c1ccc(OC)cc1 (centres undefined)	-11	-29	-43	-26	-39	-41	.	.	.
COc1cc(NC(c2ccccc2)c2ccccc2)cc(OC)c1OC	-9	5	-5	51	6	2	23	15	9
c1cnc2ccc(C(c3nnnn3C3CCCCC3)N3CCCCC3)cc2c1 (centres undefined)	6	7	-9	5	-10	10	.	.	.
O=C(CSc1nnc(-c2ccco2)n1-c1ccc(Cl)cc1)Nc1ccccc1-c1ccccc1	0	.	.	.	.	11	.	.	.
